In the library only some 21% were active in any assay of this set; here they are far more common.
Pf growth 48h: Primary qHTS for delayed death inhibitors of the malarial parasite plastid, 48 hour incubation. P. falciparum luciferase growth in erythrocytes, 48 h. Potency, µM (top dose mostly 28.7 µM), for the others: top-dose activity change, negative = inhibition, actives largely listed as inhibitors. actives 5.9% (n = 310,000); active = well fitted inhibition curve with a large enough effect; inconclusive = small, poorly fitted or top-dose-only effect, or another doubt; inactive = no such curve, though single readings can be large or run the other way; note: potency is the fitted concentration of half-maximal effect; % is set by controls: 0 for no effect and ±100 for the full control effect
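First compound was added to culture medium, then infected red cells at 0.1% parasitemia and 2% hematocrit (final). After incubation at 37 C under 5% CO2, luciferase detection reagent was dispensed and light output recorded.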
Pf growth 96h: Primary qHTS for delayed death inhibitors of the malarial parasite plastid, 96 hour incubation; P. falciparum luciferase reporter growth, 96 h; AID 504834, 2011; actives 6.9% (n = 320,000); Potency, µM (top dose mostly 28.7 µM), without a hit: at the highest dose activity change, negative = inhibition, actives largely listed as inhibitors; active = well fitted inhibition curve with a large enough effect; inconclusive = small, poorly fitted or top-dose-only effect, or another doubt; inactive = no such curve, though single readings can be large or run the other way; note: potency is the fitted concentration of half-maximal effect; % is set by controls: 0 for no effect and ±100 for the full control effect
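P. falciparum expressing integrated firefly luciferase grown in erythrocytes (2% hematocrit, 0.05% parasitemia final) with compounds for 96 hours at 37 C, 5% CO2. Growth inhibition read as loss of luminescence after adding luciferase detection reagent.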
SARS PLpro yeast: qHTS of Yeast-based Assay for SARS-CoV PLP. actives 0.19% (n = 330,000). AID 485353, 2010. S. cerevisiae expressing SARS-CoV PLpro, growth rescue. Potency, µM (top dose mostly 32.9 µM), for inactives: top-dose activity, positive = growth rescue, most hits filed as activators; note: potency is the fitted concentration of half-maximal effect; 0% is about no effect; nearly all actives have a fitted effect of over 55% in size
NS1 function inh: qHTS Assay for Inhibitors of Influenza NS1 Protein Function; Potency, µM (doses to about 46.1 µM), for inactives: at the top dose activity, positive = more growth; actives 0.4% (n = 270,000); note: potency is the fitted concentration of half-maximal effect; actives are rising curves; nearly all actives have a fitted effect of over 50% in size
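S. cerevisiae expressing influenza A NS1, grown in glucose, washed, then diluted 1:100 into pH 6.0 -URA galactose medium with 23 nl compound. Growth recovery read as OD600; NS1-free strain serves as control.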
Shiga inhibitor: A qHTS for Small Molecule Inhibitors of Shiga Toxin. Vero cells, Shiga toxin protein synthesis inhibition reporter. inhibition, % at 38.7 µM. actives 9.2% (n = 290,000). AID 2315, 2010; in the data active = inhibition mostly above about 28%, no sharp cut-off; inactive = mostly below about 43%; note: 0% is about no effect
Cycloheximide cs: Cycloheximide Counterscreen for Small Molecule Inhibitors of Shiga Toxin | cell reporter, cycloheximide protein synthesis inhibition counterscreen | actives 12% (n = 300,000) | max response, %; in the data active = max response mostly above about 13%, no sharp cut-off; inactive = mostly below about 14%; note: read at 38.3 µM for the half of the compounds with a filed dose; 0% is about no effect
The depositor's hits bear a star. Unless noted, calls come from the whole dose curve.

What do the screens show for `O=C(Nc1nccs1)c1ccc(N2CCOCC2)c([N+](=O)[O-])c1`?
Pf growth 48h: 132%; Pf growth 96h: 48%; SARS PLpro yeast: 3%; NS1 function inh: -11%; Shiga inhibitor: 86*; Cycloheximide cs: 50*

What do the screens show for `O=C(Nc1ccccc1)Nc1ccc(Br)c(Cl)c1`?
Pf growth 48h: inconclusive; Pf growth 96h: 0%; SARS PLpro yeast: -18%; NS1 function inh: -32%; Shiga inhibitor: 72*; Cycloheximide cs: 42*

Results for CCOc1ccc2nc(NC(=O)CCC(=O)c3cccs3)sc2c1 ?
Pf growth 48h: 125%; SARS PLpro yeast: -7%; NS1 function inh: 1%; Shiga inhibitor: 87*; Cycloheximide cs: 30*

What do the screens show for `CCc1ccc(-c2cc(C)no2)cc1S(=O)(=O)NCCCN1CCN(c2ccccc2)CC1`?
Pf growth 48h: 13µM*; Pf growth 96h: inconclusive; SARS PLpro yeast: 0%; NS1 function inh: -15%; Shiga inhibitor: 8; Cycloheximide cs: 7

What do the screens show for `Cc1ccc(C(=O)C2(C)C3c4cc(Br)ccc4OC(=O)C32C(=O)c2ccco2)cc1` (stereo not given)?
Pf growth 48h: inconclusive; Pf growth 96h: inconclusive; SARS PLpro yeast: 1%; NS1 function inh: 21%; Shiga inhibitor: -14; Cycloheximide cs: -3

How did O=C(Nc1cccc(-c2cnc3ccccc3n2)c1)c1ccccc1 do in these assays?
Pf growth 48h: -63%; Pf growth 96h: 39%; SARS PLpro yeast: 12%; NS1 function inh: -11%; Shiga inhibitor: 47; Cycloheximide cs: 31

Results for Cc1ccc(NC(=O)c2ccc(=O)n(CC(=O)Nc3ccccc3)n2)cc1 ?
Pf growth 48h: 3%; Pf growth 96h: -4%; SARS PLpro yeast: -1%; NS1 function inh: 11%; Shiga inhibitor: -3; Cycloheximide cs: -1

What do the screens show for `O=C(Cc1ccccc1)Nc1ccc(N2CCCC2)cc1`?
Pf growth 96h: 53%; SARS PLpro yeast: 2%; NS1 function inh: 9%; Shiga inhibitor: 30; Cycloheximide cs: 15

Results for O=C(O)c1cn(-c2ccc(F)c(F)c2)c2c(F)c(F)c(F)c(F)c2c1=O ?
Pf growth 48h: 1%; Pf growth 96h: 15%; SARS PLpro yeast: -11%; NS1 function inh: -28%; Shiga inhibitor: -15; Cycloheximide cs: -2

Results for Fc1ccc(N2Cc3ccsc3C=N2)cc1 ?
Pf growth 48h: inconclusive; Pf growth 96h: 39%; SARS PLpro yeast: 0%; Shiga inhibitor: 63*; Cycloheximide cs: 25*

How did c1ccc2nc(-c3ccc(N4CCOCC4)cc3)ccc2c1 do in these assays?
Pf growth 48h: 69%; Pf growth 96h: 105%; SARS PLpro yeast: -6%; NS1 function inh: 8%; Shiga inhibitor: 67*; Cycloheximide cs: 33*

What do the screens show for `Cn1c(Cc2cccs2)nnc1SCC(=O)N1CCc2ccccc21`?
Pf growth 48h: -13%; SARS PLpro yeast: 0%; NS1 function inh: -1%; Shiga inhibitor: 12; Cycloheximide cs: -4

How did COc1ccccc1-n1c(SC)nc(O)cc1=O do in these assays?
Pf growth 96h: -1%; SARS PLpro yeast: -3%; NS1 function inh: inconclusive; Shiga inhibitor: 14; Cycloheximide cs: -3

How did Cc1cccc(OCCCC(=O)NNC(=O)c2ccccn2)c1 do in these assays?
Pf growth 48h: 2.3µM*; Pf growth 96h: 1.7µM*; SARS PLpro yeast: -1%

Results for CCN(CC)S(=O)(=O)c1cc(C(=O)Nc2ccc(Cl)cn2)ccc1C ?
Pf growth 48h: 124%; SARS PLpro yeast: -6%; NS1 function inh: -23%; Shiga inhibitor: 79*; Cycloheximide cs: 33*

Results for Cc1cccc(NS(=O)(=O)c2ccc3c(c2)oc(=O)n3C)c1C ?
Pf growth 48h: -18%; Pf growth 96h: -8%; SARS PLpro yeast: -4%; NS1 function inh: 1%; Shiga inhibitor: 4; Cycloheximide cs: -3

Results for O=C(CCn1cnc2ccccc21)N/N=C/c1ccccc1O ?
Pf growth 48h: inconclusive; Pf growth 96h: 9%; SARS PLpro yeast: -1%; NS1 function inh: -5%; Shiga inhibitor: 60*; Cycloheximide cs: 24*

Results for O=C(CSc1nnc(-c2ccccc2)o1)N1CCCC1 ?
Pf growth 48h: 59%; Pf growth 96h: inconclusive; SARS PLpro yeast: 0%; NS1 function inh: 5%; Shiga inhibitor: 58; Cycloheximide cs: 15*

How did O=C(CCSCCc1ccccn1)Nc1ccc(Cc2ccncc2)cc1 do in these assays?
Pf growth 48h: inconclusive; Pf growth 96h: 12µM*; SARS PLpro yeast: 1%; Shiga inhibitor: -6; Cycloheximide cs: 0

How did Cc1ccc2nc(-c3ccccc3)cc(C(=O)N(C)CC(=O)Nc3ccccc3Br)c2c1 do in these assays?
Pf growth 48h: 13µM*; Pf growth 96h: inconclusive; SARS PLpro yeast: 3%

Results for CC(C)NC(=S)N1CCCN(c2ncccc2[N+](=O)[O-])CC1 ?
Pf growth 48h: inconclusive; Pf growth 96h: 9.3µM*; SARS PLpro yeast: 0%; NS1 function inh: -1%; Shiga inhibitor: -3; Cycloheximide cs: 1

How did COC(=O)CC1C(=O)NCCN1C(=S)Nc1cccc(C)c1 (stereo not given) do in these assays?
Pf growth 48h: 0%; Pf growth 96h: 13%; SARS PLpro yeast: 6%; NS1 function inh: 10%; Shiga inhibitor: -10; Cycloheximide cs: -4

What do the screens show for `CCN(CCCNC(=O)C1CCN(S(=O)(=O)c2cnc[nH]2)CC1)c1cccc(C)c1`?
Pf growth 48h: inconclusive; Pf growth 96h: 9%; SARS PLpro yeast: 7%; NS1 function inh: inconclusive; Shiga inhibitor: -3; Cycloheximide cs: 5

How did Oc1c(C(c2ccccc2)N2CCc3ccccc3C2)sc2ncnn12 (stereo not given) do in these assays?
Pf growth 48h: inconclusive; Pf growth 96h: inconclusive; SARS PLpro yeast: -5%; NS1 function inh: -6%; Shiga inhibitor: -6; Cycloheximide cs: -2

How did COc1ccc2c(C(=O)CCl)c[nH]c2c1 do in these assays?
Pf growth 48h: 15µM*; Pf growth 96h: inconclusive; SARS PLpro yeast: 9%; NS1 function inh: -64%; Shiga inhibitor: 2; Cycloheximide cs: -3

Source: PubChem BioAssay (National Center for Advancing Translational Sciences (NCATS))
